Experimental data as given in PubChem BioAssay AID1159580 (chemical genetic matrix, 2015).
Values joined by “and” are separate entries in the source; they are usually repeats but may differ in a detail not shown here. Equal entries are not always repeated. Hit rate of the full screen: of about 5,500 compounds, about 2,000 (36%) were called active. Another 18% or so got no clear call; they are omitted. No stated cut-off is given here; in the data, active means normalized growth mostly below about 0.91 (no sharp cut-off); inconclusive means no clear call, values can overlap the other calls; inactive means mostly above about 0.92. Some of the results follow.

Assay: chemical genetic growth profiling, strain panel (AID 1159580);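 further: tested at 20 µM; growth read once vehicle control cultures reached saturation at 30 °C; 1 = growth at the plate median or of vehicle wells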
Settings: S. cerevisiae deletion strains, growth OD

Measured: normalized growth

NCCCC[C@H](N[C@@H](CCc1ccccc1)C(=O)O)C(=O)N1CCC[C@H]1C(=O)O
inactive: locus YAL021C, strain ccr4, stronger effect = lower value 1.01 | locus YAL026C, strain drs2, stronger effect = lower value 1.02 | locus YAL030W, strain snc1, stronger effect = lower value 0.978 | locus YBL061C, strain skt5, stronger effect = lower value 1.01 | locus YBR009C, strain hhf1, stronger effect = lower value 0.98 | locus YBR021W, strain FUR4, stronger effect = lower value 1.01 | locus YBR023C, strain chs3, stronger effect = lower value 0.998 | locus YBR171W, strain sec66, stronger effect = lower value 1.02 | locus YBR229C, strain ROT2, stronger effect = lower value 0.962 | locus YBR231C, strain swc5, stronger effect = lower value 1.01 | locus YBR279W, strain paf1, stronger effect = lower value 0.998 | locus YCL011C, strain gbp2, stronger effect = lower value 0.997 | locus YCL016C, strain dcc1, stronger effect = lower value 0.99 | locus YCL029C, strain bik1, stronger effect = lower value 0.992 | locus YCL069W, strain vba3, stronger effect = lower value 1.03 | locus YCR088W, strain abp1, stronger effect = lower value 1.03 | locus YDL005C, strain med2, stronger effect = lower value 1.03 | locus YDL035C, strain GPR1, stronger effect = lower value 0.995 | locus YDL040C, strain nat1, stronger effect = lower value 0.998 | locus YDL074C, strain BRE1, stronger effect = lower value 0.932 | locus YDL101C, strain DUN1, stronger effect = lower value 0.982 | locus YDL134C, strain PPH21, stronger effect = lower value 1 | locus YDL185W, strain tfp1, stronger effect = lower value 0.989 | locus YDL192W, strain arf1, stronger effect = lower value 0.992 | locus YDR001C, strain nth1, stronger effect = lower value 1.01 | locus YDR069C, strain doa4, stronger effect = lower value 0.935 | locus YDR101C, strain arx1, stronger effect = lower value 0.995 | locus YDR137W, strain rgp1, stronger effect = lower value 0.994 | locus YDR150W, strain NUM1, stronger effect = lower value 0.99 | locus YDR159W, strain sac3, stronger effect = lower value 0.923 | locus YDR162C, strain NBP2, stronger effect = lower value 0.994 | locus YDR195W, strain ref2 0.987 | locus YDR297W, strain sur2, stronger effect = lower value 0.979 | locus YDR318W, strain mcm21, stronger effect = lower value 1 | locus YDR334W, strain swr1, stronger effect = lower value 1.01 | locus YDR335W, strain msn5, stronger effect = lower value 0.972 | locus YDR388W, stronger effect = lower value 0.993 | locus YDR392W, strain spt3, stronger effect = lower value 1.01 | locus YDR502C, strain sam2, stronger effect = lower value 0.999 | locus YEL003W, strain gim4, stronger effect = lower value 1.02 | locus YEL037C, strain rad23, stronger effect = lower value 1.01 | locus YEL061C, strain CIN8 (second series), stronger effect = lower value 1.02 | locus YEL061C, strain CIN8, stronger effect = lower value 0.978 | locus YER015W, strain faa2, stronger effect = lower value 1 | locus YER016W, strain bim1, stronger effect = lower value 0.997 | locus YER110C, stronger effect = lower value 0.989 | locus YER111C, strain swi4, stronger effect = lower value 1.02 | locus YER155C, strain BEM2 (second series), stronger effect = lower value 0.994 | locus YER155C, strain BEM2, stronger effect = lower value 0.996 | locus YER167W, strain BCK2, stronger effect = lower value 0.989 | locus YFR010W, strain ubp6, stronger effect = lower value 1.01 | locus YGL078C, strain dbp3, stronger effect = lower value 1 | locus YGL086W, strain mad1, stronger effect = lower value 0.982 | locus YGL167C, strain pmr1, stronger effect = lower value 1.01 | locus YGL173C, strain kem1, stronger effect = lower value 1.04 | locus YGL227W, strain vid30, stronger effect = lower value 1.01 | locus YGL240W, strain doc1, stronger effect = lower value 0.92 | locus YGL248W, strain PDE1, stronger effect = lower value 0.966 | locus YGL253W, strain hxk2, stronger effect = lower value 0.971 | locus YGR135W, strain pre9, stronger effect = lower value 1.01 | locus YGR252W, strain gcn5, stronger effect = lower value 1.02 | locus YHR013C, strain ard1, stronger effect = lower value 1.01 | locus YHR027C, strain rpn1, stronger effect = lower value 0.985 | locus YHR030C, strain SLT2, stronger effect = lower value 0.996 and 1.03 | locus YHR079C, strain IRE1 (second series), stronger effect = lower value 0.999 | locus YHR079C, strain IRE1, stronger effect = lower value 1.05 | locus YHR094C, strain hxt1, stronger effect = lower value 0.995 | locus YHR129C, strain ARP1, stronger effect = lower value 0.997 | locus YHR142W, strain chs7, stronger effect = lower value 1.03 | locus YHR200W, strain rpn10, stronger effect = lower value 1 | locus YIL066C, strain RNR3, stronger effect = lower value 0.973 | locus YIL073C, strain SPO22, stronger effect = lower value 1.06 | locus YIL125W, strain kgd1, stronger effect = lower value 0.993 | locus YIR030C, strain dcg1, stronger effect = lower value 0.993 | locus YJL092W, strain hpr5, stronger effect = lower value 1.02 | locus YJL095W, strain BCK1 (second series), stronger effect = lower value 0.972 | locus YJL095W, strain BCK1, stronger effect = lower value 0.968 and 1.01 | locus YJL115W, strain asf1, stronger effect = lower value 1.01 | locus YJL129C, strain trk1, stronger effect = lower value 1.04 | locus YJL134W, strain LCB3, stronger effect = lower value 0.994 | locus YJL154C, strain vps35, stronger effect = lower value 1.03 | locus YJL164C, strain tpk1, stronger effect = lower value 1.02 | locus YJL166W, strain qcr8, stronger effect = lower value 0.989 | locus YJL168C, strain set2, stronger effect = lower value 0.995 | locus YJL187C, strain SWE1 (second series), stronger effect = lower value 0.971 | locus YJR043C, strain POL32, stronger effect = lower value 0.986 | locus YJR066W, strain TOR1, stronger effect = lower value 0.969 | locus YJR075W, strain HOC1, stronger effect = lower value 0.979
